# Experimental data published in PubChem BioAssay.
# Active and inactive are the calls of the source.
# What was measured:
# [1] = system: PRMT1 (protein arginine N-methyltransferase 1); assay: PRMT1 binders on small-molecule microarrays, primary screen, biochemical, small-molecule microarray, 635 nm fluorescence (AID 1088); settings: small-molecule microarray binding, higher = more signal;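 further: binding of Prmt1 protein to compounds spotted on small-molecule microarray slides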
# [2] = yeast growth modulation, basal conditions, primary screen, YJM789 clinical isolate, OD600, 24 h (AID 1089);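 further: growth of clinical yeast isolate S. cerevisiae YJM 789 seeded 1000 cells per well; test concentration not given here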; settings: S. cerevisiae YJM789 growth, higher = more signal, called active from +8 up or from −8 down
# [3] = fission yeast growth modulation, primary screen, strain 972, OD600, 24 h, no modulator (AID 1090);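 further: basal condition with compound alone and no growth modifier present; test concentration not given here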; settings: S. pombe 972 growth, higher = more signal, called active from +8 up or from −8 down
# [4] = S. cerevisiae growth modulation with rapamycin, primary screen, strain BY4716, OD600, 96 h (AID 1091); settings: higher = more signal, called active from +8 up or from −8 down; further: test concentration not given here
# [5] = molecular target: Torsin-1A-interacting protein 2 (Homo sapiens) (UniProt Q8NFQ8); assay: LULL1 binders on small-molecule microarray, primary screen, cell lysate, human LULL1 lysate, 635/667 nm fluorescence (AID 1092); settings: hLULL1 lysate binding, 635 nm fluorescence, higher = more signal;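 further: probe is lysate of COS7 cells overexpressing human LULL1; score merges per-feature 667 nm fluorescence with signal-to-noise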
# [6] = E. coli growth modulation, two-sided OD650, primary screen, E. coli filamentation project, strain DRC41, 24 h (AID 1093); settings: OD650, 24 h, higher = more signal, called active from +8 up or from −8 down;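 further: MC1000 strain lacking acrAB efflux and sulA so SOS filamentation is blocked; test concentration not given here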
# [7] = small-molecule microarray binders of probe aLefty2, primary screen, biochemical, biotinylated probe, 635/667 nm fluorescence (AID 1094); settings: higher = more signal;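 further: score merges spot fluorescence near 667 nm with spot signal-to-noise ratio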
# [8] = system: Noggin (protein binding on small-molecule microarray); assay: Noggin binders on small-molecule microarray, primary screen, biochemical, 635/667 nm fluorescence (AID 1095); settings: 635 nm fluorescence, higher = more signal;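 further: score merges 667 nm feature fluorescence with signal to noise over triplicate slides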
# [9] = molecular target: Neurogenic locus notch homolog protein 3 (Homo sapiens) (UniProt Q9UM47); assay: NOTCH3 binders on small-molecule microarray, primary screen, biochemical, 635/667 nm fluorescence (AID 1096); settings: NOTCH3 binding, 635 nm fluorescence, higher = more signal
# [10] = small-molecule microarray binders of probe aEGFR, primary screen, biochemical, biotinylated probe, 635/667 nm fluorescence (AID 1097); settings: higher = more signal;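 further: probe is a biotinylated anti-EGFR antibody binding compounds printed on slides; score combines fluorescence near 667 nm and signal to noise of each spot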
# [11] = system: Plasmodium falciparum Sir2 (PF13_0152, Sir2A); assay: pfSir2 binders on small-molecule microarrays, primary screen, biochemical, small-molecule microarray, 635 nm fluorescence (AID 1098); settings: small-molecule microarray binding, fluorescence 635 nm; higher = more signal;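 further: score merges spot fluorescence intensity with its signal-to-noise ratio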
# [12] = small-molecule microarray binders of probe aDKK1, primary screen, biochemical, biotinylated probe, 635/667 nm fluorescence (AID 1099); settings: higher = more signal;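 further: score merges 667nm spot fluorescence with signal to noise across triplicate slides; reference of the scale not given here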
# [13] = small-molecule microarray binders of probe aCHRDL2, primary screen, biochemical, biotinylated probe, 635/667 nm fluorescence (AID 1100); settings: higher = more signal
# [14] = splicing luciferase reporter signal modulators, primary screen, spliceosome inhibition project, cell-based, HEK293, splice +/- reporter (AID 1101); settings: luminescence, 24 h, higher = more signal, called active from +8 up or from −8 down;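 further: HEK293 cells carrying a splicing-competent luciferase reporter gene; test concentration not given here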
# [15] = molecular target: Fibroblast growth factor 10 (Homo sapiens) (UniProt O15520); assay: FGF10 binders on small-molecule microarrays, primary screen, biochemical, small-molecule microarray, 635 nm fluorescence (AID 1102); settings: FGF10 binding, fluorescence 635 nm, higher = more signal
# [16] = system: glycogen synthase kinase-3 (GSK3A per assay name; protocol says GSK3B); assay: GSK3 binders on small-molecule microarrays, primary screen, biochemical, small-molecule microarray, 635 nm fluorescence, GSK3A (AID 1103); settings: small-molecule microarray binding, fluorescence 635 nm; higher = more signal; further: the record names both GSK3A and GSK3B
# [17] = molecular target: Epidermal growth factor receptor (Homo sapiens) (UniProt P00533); assay: EGFR binders on small-molecule microarrays, primary screen, biochemical, small-molecule microarray, 635 nm fluorescence (AID 1104); settings: EGFR binding, higher = more signal;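 further: score merges 667 nm emission intensity with spot signal to noise over triplicate slides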
# [18] = molecular target: Follistatin-related protein 3 (Homo sapiens) (UniProt O95633); assay: FSTL3 binders on small-molecule microarrays, primary screen, biochemical, small-molecule microarray, 635 nm fluorescence (AID 1105); settings: FSTL3 binding, higher = more signal;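 further: score merges emission near 667 nm and signal to noise per printed spot across three slides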
# [19] = molecular target: Dickkopf-related protein 1 (Homo sapiens) (UniProt O94907); assay: DKK1 binders on small-molecule microarrays, primary screen, biochemical, small-molecule microarray, 635 nm fluorescence scan (AID 1106); settings: DKK1 binding, higher = more signal;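 further: score merges emission near 667 nm with signal to noise over three replicate slides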
# [20] = system: Inhibin beta A chain (activin A); assay: INHBA (activin A) binders on microarrays, primary screen, biochemical, small-molecule microarray, 635 nm fluorescence scan (AID 1107); settings: small-molecule microarray binding, higher = more signal;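 further: mouse activin A protein probed at 4.33 µg/mL on printed slides; score merges bound-protein fluorescence near 667 nm with spot signal-to-noise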
# Dickkopf-related protein 1 (Homo sapiens), sequence (O94907 whole entry, looked up): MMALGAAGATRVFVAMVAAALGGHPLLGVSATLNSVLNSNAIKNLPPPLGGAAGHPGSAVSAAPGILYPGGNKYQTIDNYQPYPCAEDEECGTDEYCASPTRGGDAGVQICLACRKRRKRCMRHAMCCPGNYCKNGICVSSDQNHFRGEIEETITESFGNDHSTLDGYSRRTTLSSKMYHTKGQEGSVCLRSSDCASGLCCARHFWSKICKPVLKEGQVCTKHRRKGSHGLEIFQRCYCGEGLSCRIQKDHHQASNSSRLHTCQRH
# Epidermal growth factor receptor (Homo sapiens), sequence (P00533 whole entry, looked up): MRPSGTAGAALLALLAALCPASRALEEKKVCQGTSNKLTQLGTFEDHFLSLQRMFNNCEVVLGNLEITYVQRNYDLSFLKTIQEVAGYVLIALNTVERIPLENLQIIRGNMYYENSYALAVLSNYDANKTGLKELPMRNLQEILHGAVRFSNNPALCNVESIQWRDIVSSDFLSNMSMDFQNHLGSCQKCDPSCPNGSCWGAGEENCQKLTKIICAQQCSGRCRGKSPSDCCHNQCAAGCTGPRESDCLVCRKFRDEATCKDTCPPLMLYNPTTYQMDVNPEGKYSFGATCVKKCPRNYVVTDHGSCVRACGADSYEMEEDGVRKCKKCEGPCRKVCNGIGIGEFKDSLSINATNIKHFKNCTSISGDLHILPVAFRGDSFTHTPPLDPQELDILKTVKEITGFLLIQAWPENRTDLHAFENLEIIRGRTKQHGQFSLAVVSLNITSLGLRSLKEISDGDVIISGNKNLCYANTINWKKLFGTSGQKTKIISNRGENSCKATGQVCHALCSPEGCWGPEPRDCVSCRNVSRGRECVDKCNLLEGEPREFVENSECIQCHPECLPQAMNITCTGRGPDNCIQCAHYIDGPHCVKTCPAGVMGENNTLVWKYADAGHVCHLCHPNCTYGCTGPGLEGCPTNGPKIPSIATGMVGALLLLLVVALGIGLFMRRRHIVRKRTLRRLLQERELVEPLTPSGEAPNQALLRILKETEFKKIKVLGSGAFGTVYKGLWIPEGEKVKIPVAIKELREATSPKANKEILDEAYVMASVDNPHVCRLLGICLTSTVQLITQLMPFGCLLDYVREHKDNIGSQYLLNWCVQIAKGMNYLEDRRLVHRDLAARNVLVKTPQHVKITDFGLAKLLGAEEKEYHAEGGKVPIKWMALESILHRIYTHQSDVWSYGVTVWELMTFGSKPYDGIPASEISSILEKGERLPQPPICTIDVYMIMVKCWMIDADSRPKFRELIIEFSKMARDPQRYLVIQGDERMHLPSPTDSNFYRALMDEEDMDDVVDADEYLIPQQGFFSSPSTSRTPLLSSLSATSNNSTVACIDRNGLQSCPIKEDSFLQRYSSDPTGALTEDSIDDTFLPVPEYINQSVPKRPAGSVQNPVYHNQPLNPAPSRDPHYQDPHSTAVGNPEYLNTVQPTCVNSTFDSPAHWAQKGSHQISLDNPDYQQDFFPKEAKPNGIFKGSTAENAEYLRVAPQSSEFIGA
# Fibroblast growth factor 10 (Homo sapiens), sequence (O15520 whole entry, looked up): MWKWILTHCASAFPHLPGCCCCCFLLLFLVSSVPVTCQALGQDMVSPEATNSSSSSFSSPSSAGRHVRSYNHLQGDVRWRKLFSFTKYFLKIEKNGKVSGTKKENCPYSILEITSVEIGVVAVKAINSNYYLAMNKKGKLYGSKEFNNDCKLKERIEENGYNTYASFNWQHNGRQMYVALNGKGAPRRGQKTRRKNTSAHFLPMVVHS
# Neurogenic locus notch homolog protein 3 (Homo sapiens), sequence (Q9UM47 whole entry, looked up): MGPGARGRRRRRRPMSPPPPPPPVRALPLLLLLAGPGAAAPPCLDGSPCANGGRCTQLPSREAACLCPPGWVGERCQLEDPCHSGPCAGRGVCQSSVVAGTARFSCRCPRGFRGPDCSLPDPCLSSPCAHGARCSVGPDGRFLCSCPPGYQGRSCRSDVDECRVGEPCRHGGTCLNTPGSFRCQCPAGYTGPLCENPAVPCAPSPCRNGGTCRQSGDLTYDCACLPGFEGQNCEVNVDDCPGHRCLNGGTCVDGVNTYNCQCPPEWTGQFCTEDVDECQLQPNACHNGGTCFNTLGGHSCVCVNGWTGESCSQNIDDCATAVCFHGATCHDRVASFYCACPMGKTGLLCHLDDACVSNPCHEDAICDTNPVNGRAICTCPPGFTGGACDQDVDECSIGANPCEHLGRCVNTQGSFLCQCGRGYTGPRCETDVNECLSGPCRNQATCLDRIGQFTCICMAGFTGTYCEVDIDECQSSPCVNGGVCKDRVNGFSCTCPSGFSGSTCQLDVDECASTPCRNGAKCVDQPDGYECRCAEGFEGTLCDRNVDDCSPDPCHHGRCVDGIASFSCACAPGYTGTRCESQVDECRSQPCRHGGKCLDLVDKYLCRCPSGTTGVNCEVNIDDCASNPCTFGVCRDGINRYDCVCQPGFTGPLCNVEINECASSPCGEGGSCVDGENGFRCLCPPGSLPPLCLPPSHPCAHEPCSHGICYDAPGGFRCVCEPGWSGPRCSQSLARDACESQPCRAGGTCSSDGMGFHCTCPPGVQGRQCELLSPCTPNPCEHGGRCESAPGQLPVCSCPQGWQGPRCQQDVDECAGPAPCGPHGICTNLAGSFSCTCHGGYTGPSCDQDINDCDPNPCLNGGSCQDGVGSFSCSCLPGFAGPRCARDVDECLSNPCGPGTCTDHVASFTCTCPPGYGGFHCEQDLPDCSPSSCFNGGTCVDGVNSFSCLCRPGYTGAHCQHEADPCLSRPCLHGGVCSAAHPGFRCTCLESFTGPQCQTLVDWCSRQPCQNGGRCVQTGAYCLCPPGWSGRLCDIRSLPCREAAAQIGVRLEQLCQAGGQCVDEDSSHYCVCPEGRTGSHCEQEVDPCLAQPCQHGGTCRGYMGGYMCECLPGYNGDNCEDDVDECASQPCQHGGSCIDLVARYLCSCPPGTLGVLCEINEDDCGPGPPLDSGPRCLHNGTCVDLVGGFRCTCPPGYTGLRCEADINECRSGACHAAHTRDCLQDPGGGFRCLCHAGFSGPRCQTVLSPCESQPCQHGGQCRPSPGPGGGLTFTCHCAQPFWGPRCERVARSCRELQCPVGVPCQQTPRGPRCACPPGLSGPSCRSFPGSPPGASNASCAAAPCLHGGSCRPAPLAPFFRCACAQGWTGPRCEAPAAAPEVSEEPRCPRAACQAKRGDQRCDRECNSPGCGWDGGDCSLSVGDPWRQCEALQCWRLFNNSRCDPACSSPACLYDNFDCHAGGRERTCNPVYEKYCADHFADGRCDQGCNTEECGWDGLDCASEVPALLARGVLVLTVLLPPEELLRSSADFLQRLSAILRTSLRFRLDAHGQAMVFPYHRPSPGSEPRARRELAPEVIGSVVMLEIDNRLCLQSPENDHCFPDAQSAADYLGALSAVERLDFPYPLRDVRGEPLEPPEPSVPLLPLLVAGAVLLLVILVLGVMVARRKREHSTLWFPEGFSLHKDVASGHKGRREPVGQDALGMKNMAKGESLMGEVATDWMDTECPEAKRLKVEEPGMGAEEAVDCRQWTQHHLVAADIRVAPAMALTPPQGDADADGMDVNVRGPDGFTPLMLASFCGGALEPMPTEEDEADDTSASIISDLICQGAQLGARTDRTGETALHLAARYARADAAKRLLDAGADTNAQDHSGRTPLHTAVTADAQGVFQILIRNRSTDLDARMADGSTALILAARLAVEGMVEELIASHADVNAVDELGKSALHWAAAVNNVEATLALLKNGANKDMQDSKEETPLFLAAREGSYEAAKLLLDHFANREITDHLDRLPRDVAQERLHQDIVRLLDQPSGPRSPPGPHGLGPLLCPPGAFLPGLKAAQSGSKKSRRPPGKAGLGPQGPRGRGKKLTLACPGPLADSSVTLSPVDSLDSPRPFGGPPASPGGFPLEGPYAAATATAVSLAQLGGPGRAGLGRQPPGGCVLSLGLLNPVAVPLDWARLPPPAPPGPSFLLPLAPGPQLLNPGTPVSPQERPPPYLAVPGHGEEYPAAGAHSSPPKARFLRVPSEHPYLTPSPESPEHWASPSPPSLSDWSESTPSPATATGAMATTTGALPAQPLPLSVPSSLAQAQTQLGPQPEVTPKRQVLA
# Torsin-1A-interacting protein 2 (Homo sapiens), sequence (Q8NFQ8 whole entry, looked up): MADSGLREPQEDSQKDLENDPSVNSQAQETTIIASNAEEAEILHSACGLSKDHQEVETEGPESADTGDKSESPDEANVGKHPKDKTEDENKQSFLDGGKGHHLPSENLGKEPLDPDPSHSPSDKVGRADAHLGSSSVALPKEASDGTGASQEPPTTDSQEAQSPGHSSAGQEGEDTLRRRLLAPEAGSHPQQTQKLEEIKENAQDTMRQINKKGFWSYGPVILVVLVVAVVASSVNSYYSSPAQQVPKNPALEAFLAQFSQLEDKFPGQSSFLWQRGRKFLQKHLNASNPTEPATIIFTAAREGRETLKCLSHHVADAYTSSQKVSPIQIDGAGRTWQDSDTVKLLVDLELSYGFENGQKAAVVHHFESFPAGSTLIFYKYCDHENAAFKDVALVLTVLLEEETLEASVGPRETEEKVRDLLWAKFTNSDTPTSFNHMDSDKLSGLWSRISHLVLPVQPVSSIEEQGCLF
# Follistatin-related protein 3 (Homo sapiens), sequence (O95633 whole entry, looked up): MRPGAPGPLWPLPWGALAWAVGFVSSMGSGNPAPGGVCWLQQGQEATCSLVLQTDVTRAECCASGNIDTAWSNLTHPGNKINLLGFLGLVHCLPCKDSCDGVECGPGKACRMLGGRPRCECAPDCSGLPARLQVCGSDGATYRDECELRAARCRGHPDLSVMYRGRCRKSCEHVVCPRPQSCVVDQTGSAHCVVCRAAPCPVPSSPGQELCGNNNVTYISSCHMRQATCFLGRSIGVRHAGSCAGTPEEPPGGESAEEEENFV
SMILES,composite z-score [1],z-score [2],z-score [3],z-score [4],composite z-score [5],z-score [6],composite z-score [7],composite z-score [8],composite z-score [9],composite z-score [10],composite z-score [11],composite z-score [12],composite z-score [13],z-score [14],composite z-score [15],composite z-score [16],composite z-score [17],composite z-score [18],composite z-score [19],composite z-score [20]
CCN(CC)c1ccc(N2CC=CC34O[C@@H]5/C=C\CCC(C)OC(=O)C5[C@H]3C(=O)N(CCCCCO)[C@@H]4C2=O)cc1 (stereo not given in full),-0.895,0.026 (inactive),-1.42 (inactive),-0.399 (inactive),-1.3,-0.374 (inactive),-0.283,-0.663,-0.134,-0.238,-1.01,-0.0549,0.288,0.292 (inactive),-0.976,-1.02,-0.518,-0.669,-0.555,0.306
COCCOC(=O)N1C(=O)[C@@]2(c3cc(C#CC4=CCCCC4)ccc31)[C@H](C(N)=O)[C@H]1C(=O)O[C@H](c3ccccc3)[C@H](c3ccccc3)N1[C@@H]2c1ccc(O)cc1,1.55,-1.59 (inactive),-0.638 (inactive),0.0591 (inactive),3.06,0.573 (inactive),0.725,0.735,1.13,0.0038,1.61,0.0331,0.275,-1.18 (inactive),1.15,0.96,0.586,0.829,0.318,0.787
CC#CC(=O)Oc1ccc(Br)cc1C=CC(=O)OCC,0.162,-23.6 (active),-16 (active),-2.38 (inactive),1.18,-0.0056 (inactive),0.188,-0.157,0.0254,-0.0765,-0.384,0.321,0.481,1.07 (inactive),-0.0853,-0.108,-0.257,0.137,-0.382,1.24
CCCC=C(CCC)[C@@H](NS(=O)(=O)c1ccc(Cl)cc1)c1ccc(C(=O)OC)cc1,0.687,-0.288 (inactive),0.745 (inactive),-0.825 (inactive),0.735,0.0177 (inactive),0.0007,-0.392,-1.6,0.0219,0.456,0.113,-0.461,0.184 (inactive),0.401,0.836,0.228,-0.445,0.291,0.28
CCCCN1CC=CC23O[C@@H]4/C=C\CCCOC(=O)C4[C@H]2C(=O)N(CCCO)[C@@H]3C1=O (stereo not given in full),1.27,-1.15 (inactive),-1.04 (inactive),-0.513 (inactive),2.86,0.0383 (inactive),-0.212,-0.991,-0.1,-0.324,0.992,-0.222,0.421,0.187 (inactive),-1.11,-0.224,-0.992,-0.946,-0.984,-0.27
